Legend:
Details in all cases: concentration: 1 μM, replicates: in singlicate; n = 1
GRK7 = test system: GRK7
GSK3A = test system: GSK3A
GSK3B = test system: GSK3B
HASPIN = test system: T1, HASPIN
T1 construct: gene GSG2

HCK = test system: HCK
HIPK1 = test system: HIPK1
HIPK2 = test system: HIPK2
HIPK3 = test system: HIPK3
HIPK4 = test system: HIPK4
HPK1 = test system: HPK1
HUNK = test system: HUNK
ICK = test system: ICK
IGF1R = test system: IGF1R
IKK-alpha = test system: T2, IKK-alpha
T2 construct: gene CHUK

IKK-beta = test system: T3, IKK-beta
T3 construct: gene IKBKB

IKK-epsilon = test system: T4, IKK-epsilon
T4 construct: gene IKBKE

INSRR = test system: INSRR
INSR = test system: INSR
IRAK1 = test system: IRAK1
IRAK3 = test system: IRAK3
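Further: KINOMEscan kinase panel screen.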

| SMILES | %Inh (GRK7) [%] | %Inh (GSK3A) [%] | %Inh (GSK3B) [%] | %Inh (HASPIN) [%] | %Inh (HCK) [%] | %Inh (HIPK1) [%] | %Inh (HIPK2) [%] | %Inh (HIPK3) [%] | %Inh (HIPK4) [%] | %Inh (HPK1) [%] | %Inh (HUNK) [%] | %Inh (ICK) [%] | %Inh (IGF1R) [%] | %Inh (IKK-alpha) [%] | %Inh (IKK-beta) [%] | %Inh (IKK-epsilon) [%] | %Inh (INSRR) [%] | %Inh (INSR) [%] | %Inh (IRAK1) [%] | %Inh (IRAK3) [%] |
| --- | --- | --- | --- | --- | --- | --- | --- | --- | --- | --- | --- | --- | --- | --- | --- | --- | --- | --- | --- | --- |
| Cc1cc(NCC(c2ccccc2)c2ccccc2)nc(NCc2ccc(C(F)(F)F)cc2)n1 [GW497681] | 0 | 4 | 0 | 0 | 0 | 0 | 0 | 0 | 0 | 23 | 13 | 0 | 27 | 0 | 0 | 26 | 0 | 0 | 23 | 0 |
| CC(=O)Nc1nc2cnc(Nc3cc(NC(=O)c4cccc(CCC#N)c4)ccc3C)nc2s1 | 6 | 0 | 0 | 21 | 21 | 15 | 20 | 6 | 5 | 0 | 0 | 0 | 0 | 10 | 0 | 33 | 0 | 34 | 19 | 21 |
| Cc1c(Cn2ccn3c(=O)cc(N4CCOCC4)nc23)cccc1C(F)(F)F [GSK2289044] | 0 | 1 | 8 | 0 | 0 | 0 | 0 | 24 | 0 | 15 | 29 | 0 | 0 | 0 | 0 | 3 | 0 | 0 | 0 | 4 |
| CN1C(=O)C(Nc2ccc(Cl)c(C(=O)O)c2)=C(c2ccc(Cl)cc2)C1=O [SB-404290] | 0 | 6 | 33 | 21 | 17 | 19 | 8 | 34 | 11 | 0 | 32 | 20 | 0 | 0 | 17 | 0 | 14 | 0 | 0 | 0 |
| COC(=O)c1c(-c2ccccc2)c2cc(C(=O)O)ccc2c(=O)n1Cc1ccccc1 | 0 | 0 | 0 | 31 | 0 | 14 | 0 | 0 | 0 | 0 | 43 | 0 | 4 | 0 | 0 | 0 | 7 | 0 | 18 | 0 |
| Nc1ncnc2[nH]c(-c3ccccc3)nc12 [AH5015] | 0 | 21 | 23 | 59 | 0 | 19 | 0 | 39 | 21 | 39 | 0 | 0 | 3 | 42 | 55 | 0 | 19 | 0 | 0 | 0 |
| Cc1ccc(NC(=O)Nc2cccc(Cl)c2)cc1-c1ccc(C(=O)Nc2ccncc2)cc1 [GSK1398468] | 0 | 22 | 4 | 0 | 0 | 0 | 0 | 3 | 0 | 40 | 13 | 6 | 0 | 0 | 9 | 15 | 0 | 0 | 27 | 100 |
| COc1ccc(Nc2nccc(NCCNC(=O)Nc3ccccc3F)n2)cc1 [GSK1379901] | 0 | 30 | 13 | 0 | 0 | 0 | 0 | 7 | 0 | 36 | 9 | 0 | 10 | 0 | 11 | 12 | 0 | 0 | 36 | 8 |
| Cl.Oc1ccc(-c2nc(-c3ccccc3)[nH]c2-c2ccncc2)cc1 [SB-428218] | 0 | 11 | 0 | 15 | 0 | 5 | 16 | 1 | 0 | 38 | 42 | 3 | 8 | 0 | 0 | 12 | 0 | 3 | 33 | 0 |
| Fc1cccc(COc2nnc(-c3ccc4c(c3)CCO4)o2)c1 | 8 | 0 | 9 | 44 | 0 | 25 | 23 | 0 | 3 | 0 | 7 | 0 | 2 | 21 | 7 | 0 | 0 | 0 | 44 | 0 |
| Cc1ccccc1-n1cnc2c(N)ncnc21 [SKF-97510] | 0 | 1 | 0 | 0 | 0 | 0 | 0 | 0 | 0 | 0 | 1 | 0 | 0 | 0 | 0 | 0 | 0 | 0 | 0 | 0 |
| Nc1nc(-c2nccs2)c(-c2ccnc3ccccc23)s1 [GW693542] | 0 | 5 | 14 | 0 | 0 | 3 | 0 | 21 | 0 | 30 | 23 | 0 | 10 | 0 | 9 | 31 | 0 | 0 | 18 | 7 |
| Cl.c1ccc(-c2n[nH]cc2-c2ccnc(-c3ccc(CN4CCOCC4)cc3)c2)nc1 [GW776245] | 0 | 0 | 0 | 0 | 13 | 54 | 0 | 0 | 17 | 64 | 2 | 0 | 0 | 0 | 0 | 0 | 0 | 0 | 0 | 0 |
| Cc1cc(-c2ccc3c(c2)CC[C@@H](N[C@@H](C)c2ccccc2)C3)cnc1N.Cl [GW412617] | 0 | 0 | 6 | 0 | 0 | 0 | 6 | 12 | 6 | 55 | 0 | 0 | 0 | 0 | 0 | 0 | 31 | 17 | 76 | 2 |
| CC(C)(C)c1ccc(C(=O)Nc2cn3cc(-c4cccnc4)ccc3n2)cc1 | 24 | 16 | 5 | 0 | 44 | 52 | 27 | 25 | 15 | 11 | 0 | 0 | 0 | 21 | 27 | 11 | 7 | 0 | 41 | 30 |
| Fc1cc(Cl)ccc1Nc1ccnc2cc(-c3ccc(CN4CCCCC4)o3)ccc12 [GW560116] | 0 | 0 | 0 | 32 | 0 | 0 | 0 | 1 | 0 | 14 | 9 | 0 | 24 | 0 | 0 | 20 | 0 | 0 | 22 | 0 |
| O=C(Nc1n[nH]c2cc(-c3cccc(F)c3F)ccc12)C1CC1 [SB-733894] | 55 | 0 | 25 | 9 | 0 | 29 | 15 | 19 | 3 | 0 | 0 | 22 | 0 | 0 | 5 | 11 | 0 | 41 | 0 | 10 |
| CCn1c(-c2ccccn2)nc2cnccc21 [SB-736398] | 0 | 22 | 0 | 47 | 0 | 0 | 13 | 0 | 0 | 38 | 7 | 9 | 19 | 37 | 17 | 0 | 0 | 0 | 45 | 100 |
| CCCc1ccc(S(=O)(=O)NC2CCN(c3ccnc(Nc4ccc(F)cc4)n3)C2)cc1 (stereo not drawn) [GSK1379715] | 0 | 2 | 21 | 0 | 0 | 0 | 0 | 0 | 0 | 37 | 5 | 0 | 0 | 33 | 36 | 0 | 0 | 1 | 36 | 0 |
| Cn1ccc2ncnc(Oc3cccc(C(=O)Nc4ccccc4)c3)c21 | 21 | 24 | 2 | 37 | 8 | 0 | 30 | 5 | 0 | 2 | 0 | 8 | 2 | 22 | 15 | 7 | 0 | 16 | 0 | 0 |
| Cn1ccc2ncnc(Oc3ccc(Nc4nc5ccccc5[nH]4)cc3)c21 | 0 | 12 | 0 | 50 | 8 | 17 | 0 | 0 | 9 | 0 | 0 | 0 | 0 | 0 | 0 | 0 | 17 | 0 | 0 | 0 |

From paper PMC5540273 (PLoS ONE, 2017)
